Source: PubChem BioAssay
Hits are enriched below; roughly 7.5% of the tested compounds scored in any of these assays.
ELG1 genotoxic: inducers of genotoxicity in HEK293T ELG1-luciferase cells; AID 504466; Potency, µM (top dose mostly 46 µM), inactives show at the highest dose activity change, positive = activation, actives largely listed as activators; HEK293T ELG1-luciferase reporter, luminescence, 16 h; hit rate 1.3% among 330,000; further: % of control where 0% means no effect; nearly all actives have a fitted effect of over 60% in size
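16 hr compound incubation (37 °C, 5% CO2) of HEK293T cells carrying luciferase-tagged ELG1; luciferase then measured by ONE-Glo luminescence after 30 min at RT.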
FLuc counter: counter-screen for miR-21 project: firefly luciferase inhibitors or activators; purified FLuc, Km substrates, luminescence inhibition; Potency, µM (series often up to 57.5 µM), for the others: top-dose activity change, negative = inhibition, most hits filed as inhibitors; hit rate 6.9% among 360,000;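 further: plate controls were vehicle for no effect and reference inhibitor for full effect; nearly all actives have a fitted effect of over 55% in size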
Target sequence (P08659 whole entry, looked up): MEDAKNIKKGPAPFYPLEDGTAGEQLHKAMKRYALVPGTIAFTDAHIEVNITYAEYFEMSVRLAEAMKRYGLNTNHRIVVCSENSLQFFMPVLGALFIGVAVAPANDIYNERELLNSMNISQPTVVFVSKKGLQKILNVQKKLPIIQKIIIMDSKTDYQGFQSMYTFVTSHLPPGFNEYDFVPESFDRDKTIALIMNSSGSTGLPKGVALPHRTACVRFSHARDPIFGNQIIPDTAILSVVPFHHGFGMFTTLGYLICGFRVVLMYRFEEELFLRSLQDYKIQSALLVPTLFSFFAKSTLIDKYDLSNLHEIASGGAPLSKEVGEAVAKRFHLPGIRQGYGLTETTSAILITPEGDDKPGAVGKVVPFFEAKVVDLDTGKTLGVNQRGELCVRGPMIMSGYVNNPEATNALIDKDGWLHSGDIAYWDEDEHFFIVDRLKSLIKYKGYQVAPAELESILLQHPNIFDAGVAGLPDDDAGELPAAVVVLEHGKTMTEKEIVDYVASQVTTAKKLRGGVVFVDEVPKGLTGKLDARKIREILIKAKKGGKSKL
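Biochemical qHTS of compounds, final roughly 60 µM downward over six points, against 10 nM purified firefly luciferase using Km concentrations of substrates (10 uM D-luciferin, 10 uM ATP) in Tris acetate pH 7.5 buffer; luminescence output.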
SMN2 splice enh: enhancers of SMN2 splice variant expression; Potency, µM (top dose mostly 46.1 µM), for the others: at the top dose activity change, positive = activation, hits mostly activators; HEK293 SMN2-luciferase splicing reporter, luminescence, 30-36 h; AID 1458; hit rate 2.8% among 210,000; further: % of control where 0% means no effect; nearly all actives have a fitted effect of over 55% in size
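HEK293 cells carry an SMN2 […]–luciferase reporter in which exon 7 inclusion puts luciferase in frame. Cells were plated 10-12 h before compound addition, then incubated 30-36 h at 37C. ONE-Glo luminescence was read; sodium butyrate at 4.5 mM final served as control.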
NPC1 prom act: activators of NPC1 promoter; Potency, µM (top dose mostly 9.22 µM), without a hit: at the top dose activation, hits mostly activators; Huh7 NPC1 promoter luciferase reporter, 24 h; hit rate 2.4% among 320,000; further: % of control where 0% means no effect; nearly all actives have a fitted effect of over 60% in size
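In 1536-well qHTS, Huh7 cells harboring an NPC1 promoter–luciferase construct received compound for 24 h; activation was quantified by luminescence following luciferase reagent addition.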
Rab9 promoter act: activators of Rab9 promoter. Huh7 Rab9 promoter-luciferase reporter, luminescence, 24 h. Potency, µM (highest dose often 9.22 µM), without a hit: at the highest dose activation, negative = inhibition, actives largely listed as activators. hit rate 2.8% among 320,000; further: % of control where 0% means no effect; nearly all actives have a fitted effect of over 60% in size
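Huh7 cells stably carrying Rab9 promoter–luciferase reporter, plated 1500 cells/well, compound added after 2 h and incubated 24 h at 37 °C; luciferase luminescence then read after 10 min with detection reagent.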
Luc counter: counter-screen: inhibitors of Kinase-Glo firefly luciferase | Q27757 | Potency, µM (series often up to 38.3 µM), for inactives: top-dose activity change, negative = inhibition, hits mostly inhibitors | Kinase-Glo luciferase, ATP luminescence, 8 min | AID 1379 | hit rate 0.28% among 200,000; further: on the % scale 0 is the no-effect control and ±100 the full control effect; nearly all actives have a fitted effect of over 60% in size
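Compounds were added to a substrate mix at pH 7.2 (50 mM imidazole, 10 uM ATP, within the enzyme's linear range), followed by Kinase-Glo detection reagent; luminescence was measured after 8 minutes at ambient temperature.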
An asterisk follows results filed as active; ! = not active in a repeat; [ ] = another dose, or the depositor's remark. The call rests on the fitted dose curve; in most records, active means well fitted curve in the direction sought with a large enough effect; inconclusive means small, poorly fitted or top-dose-only effect, or another doubt; inactive means no such curve, though single readings can be large; an effect the other way counts as inactive or inconclusive. Potency means the concentration at half of the fitted maximal effect.

For Cc1[nH]n(-c2ccc(Cl)cc2)c(=O)c1/C=N/c1nnc(-c2ccccc2)s1 the results were ELG1 genotoxic 6%, FLuc counter 19µM*, SMN2 splice enh 19%, NPC1 prom act -2%, Rab9 promoter act 0% and Luc counter inconclusive.
`O=C(/C=C/c1ccccc1)Nc1cc(NC(=O)/C=C/c2ccccc2)cc(C(=O)O)c1` gave ELG1 genotoxic -4%, FLuc counter 13µM*, NPC1 prom act 11% and Rab9 promoter act 16%.
For CC(=O)Nc1ccc(N/C=C/C(=O)c2ccccc2)cc1 the results were ELG1 genotoxic inconclusive, FLuc counter 4.8µM*, NPC1 prom act 1.6µM* and Rab9 promoter act 2.8µM*.
`COc1ccc(N2CCN(S(=O)(=O)CCNC(=O)Cc3ccc(OC)c(OC)c3)CC2)cc1` gave FLuc counter -2%.
`O=C1c2nc3cc(-c4ccccc4)[nH]n3c(=O)c2CN1Cc1ccccc1` gave ELG1 genotoxic 0%, FLuc counter -9%, NPC1 prom act -2% and Rab9 promoter act -3%.
For CC1CCc2nc(NC(=O)c3ccco3)sc2C1 (stereo unspecified) the results were ELG1 genotoxic inconclusive, FLuc counter 0.3µM*, SMN2 splice enh -25%, NPC1 prom act 0.45µM*, Rab9 promoter act 0.28µM* and Luc counter -21%.
Screening COc1ccc2cnn(-c3ccc(OC(F)(F)Cl)cc3)c(=O)c2c1OC returned ELG1 genotoxic 4%, FLuc counter 0%, NPC1 prom act 21% and Rab9 promoter act 26%.
`Nc1[nH]n(-c2ccccc2)c(=O)c1N=Nc1ccc2c(c1)OCCO2` gave ELG1 genotoxic inconclusive, FLuc counter 0.6µM*, SMN2 splice enh 2.2µM*, NPC1 prom act 2µM*, Rab9 promoter act 0.5µM* and Luc counter -2%.
Screening O=C(N/N=C/c1ccncc1)c1ccc(OCc2ccccc2)cc1 returned ELG1 genotoxic 7%, FLuc counter -5%, NPC1 prom act -3% and Rab9 promoter act 1%.
`O=C(O)c1cc(N2CCOCC2)nc2ccccc12` gave ELG1 genotoxic 1%, FLuc counter -5%, NPC1 prom act 1% and Rab9 promoter act 0%.
For COc1ccccc1CNC(=O)C1CCN(S(=O)(=O)c2ccc3c(c2)CCCN3C(C)=O)CC1 the results were FLuc counter -3%.
`CCOc1ccc(-c2nc(SCC(=O)Nc3ccc4c(c3)OCCO4)c(-c3ccc(F)cc3)[nH]2)cc1` gave FLuc counter 3% and SMN2 splice enh -15%.
Nn1c(-c2cccs2)nc2sc3c(c2c1=O)CCCC3 was read as ELG1 genotoxic 2.3µM*, FLuc counter 2.4µM*, SMN2 splice enh 6.3µM*, NPC1 prom act 1%, Rab9 promoter act 6.3µM* and Luc counter -11%.
`Cc1ccccc1S(=O)(=O)Oc1ccc2ccc(O)cc2c1` gave ELG1 genotoxic 8%, FLuc counter 17µM*, NPC1 prom act 26% and Rab9 promoter act -3%.
Screening O=C(Cc1ccc(F)cc1)NCCc1csc(-c2cccc(F)c2)n1 returned FLuc counter -3%.
Screening COc1ccc(CC(=O)N/N=C(\C)c2cccnc2)cc1 returned ELG1 genotoxic 4%, FLuc counter 2%, NPC1 prom act -1% and Rab9 promoter act 3%.
Nc1ccc2oc3ccccc3c2c1 was read as ELG1 genotoxic 22%, FLuc counter inconclusive, SMN2 splice enh 11µM*, NPC1 prom act inconclusive, Rab9 promoter act inconclusive and Luc counter 1%.
O=C(Nc1ccccc1)N1CC=C(c2ccc(F)cc2)CC1 was read as ELG1 genotoxic inconclusive, FLuc counter 24µM*, SMN2 splice enh 11µM*, NPC1 prom act 4.5µM*, Rab9 promoter act 1µM* and Luc counter -8%.
O=C(NNC(=O)C1CC1)c1ccc(-c2ccccc2)cc1 was read as ELG1 genotoxic 7%, FLuc counter -6%, SMN2 splice enh -7%, NPC1 prom act 7%, Rab9 promoter act 15% and Luc counter -3%.
Screening O/N=C/c1ccc(OCc2ccccc2F)c(Cl)c1 returned ELG1 genotoxic 5.2µM*, FLuc counter 2.7µM*, SMN2 splice enh 7.9µM*, NPC1 prom act inconclusive, Rab9 promoter act 1.6µM* and Luc counter -4%.
COc1ccccc1N1CCN(C(=O)c2cc(-c3cccc(Cl)c3)on2)CC1 was read as ELG1 genotoxic -2%, FLuc counter 5%, SMN2 splice enh -12%, NPC1 prom act 0%, Rab9 promoter act 0% and Luc counter -3%.
`NNCCc1ccccc1` gave ELG1 genotoxic 16%, FLuc counter inconclusive, SMN2 splice enh 4%, NPC1 prom act 15%, Rab9 promoter act 14µM*! and Luc counter 0%.
COc1ccc(-c2csc(NC(=O)c3ccccc3C(=O)O)n2)cc1 was read as ELG1 genotoxic 0%, FLuc counter 15µM*, SMN2 splice enh -51%, NPC1 prom act -4%, Rab9 promoter act -2% and Luc counter -2%.
`CCCC(=O)N(C)c1nnc(-c2ccc(OC)cc2)s1` gave ELG1 genotoxic inconclusive, FLuc counter 7.6µM*, SMN2 splice enh 10%, NPC1 prom act 27%, Rab9 promoter act 4µM* and Luc counter -7%.
c1cncc(CSc2ccc(-c3cccs3)nn2)c1 was read as ELG1 genotoxic 15%, FLuc counter 17µM*, SMN2 splice enh 15%, NPC1 prom act inconclusive, Rab9 promoter act 3.5µM* and Luc counter -5%.
`Oc1ccc(N=Cc2ccc(OCc3ccccc3)cc2)cc1` gave ELG1 genotoxic inconclusive, FLuc counter 13µM*, NPC1 prom act -4%, Rab9 promoter act -3% and Luc counter -6%.
For CC(=O)Cc1nsc(NC(=O)c2ccc(-c3cc(Cl)ccc3Cl)o2)n1 the results were ELG1 genotoxic -6%, FLuc counter 13µM*, SMN2 splice enh -14%, NPC1 prom act -11%, Rab9 promoter act -1% and Luc counter 0%.
Screening Cc1cccc(NC2=NC(C)(C)N=C(N)N2)c1C returned ELG1 genotoxic 4%, FLuc counter 6%, SMN2 splice enh 0%, NPC1 prom act 1%, Rab9 promoter act 2% and Luc counter 3%.
Screening O=C(N/N=C1/CCc2ccccc21)C1CC1 returned ELG1 genotoxic inconclusive, FLuc counter inconclusive, SMN2 splice enh 22%, NPC1 prom act 7%, Rab9 promoter act 18% and Luc counter -4%.
